# The supplement of paper PMC6897291
# How the values were obtained:
# U-2932 [1] = assay: growth inhibition by drug alone (1 - RLU/untreated control) (fraction); higher = stronger inhibition; conditions: 177Lu-lilotomab satetraxetan 0 ug/ml
# Method in brief: (§1)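 RIVA or U-2932 cells were left untreated or pretreated for 18 h with a radiolabelled anti-CD37 antibody conjugate (~600 MBq/mg) at 0.5 µg/ml for RIVA or 1 µg/ml for U-2932. The cells were then washed and seeded at 3,000 cells/well on plates pre-printed with the Selleck Cambridge Cancer Compound library, dosed at 10/100 nM for RIVA and 10/1,000 nM for U-2932. From day 3, RealTime-Glo luminescence was read daily after 1 h at 37°C. Growth inhibition was taken as one minus RLU over the mean of the untreated no-drug wells, of which there were 48 per plate.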
# RIVA [2] = assay: as above; conditions: 177Lu-lilotomab satetraxetan 0 ug/ml
# Method in brief: as §1
# U-2932 [3] = assay: growth inhibition by drug plus 177Lu-lilotomab satetraxetan (1 - RLU/untreated control) (fraction); higher = stronger inhibition; conditions: 177Lu-lilotomab satetraxetan 1 ug/ml
# Method in brief: as §1
# RIVA [4] = assay: as above; conditions: 177Lu-lilotomab satetraxetan 0.5 ug/ml
# Method in brief: as §1
SMILES,"growth inhibition by drug alone (U-2932 [1]; 10 nM, time (day): 3)","growth inhibition by drug alone (U-2932 [1]; 10 nM, time (day): 4)","growth inhibition by drug alone (U-2932 [1]; 10 nM, time (day): 5)","growth inhibition by drug alone (U-2932 [1]; 10 nM, time (day): 6)","growth inhibition by drug alone (U-2932 [1]; 1000 nM, time (day): 3)","growth inhibition by drug alone (U-2932 [1]; 1000 nM, time (day): 4)","growth inhibition by drug alone (U-2932 [1]; 1000 nM, time (day): 5)","growth inhibition by drug alone (U-2932 [1]; 1000 nM, time (day): 6)","growth inhibition by drug alone (RIVA [2]; 10 nM, time (day): 3)","growth inhibition by drug alone (RIVA [2]; 10 nM, time (day): 4)","growth inhibition by drug alone (RIVA [2]; 10 nM, time (day): 5)","growth inhibition by drug alone (RIVA [2]; 10 nM, time (day): 6)","growth inhibition by drug alone (RIVA [2]; 100 nM, time (day): 3)","growth inhibition by drug alone (RIVA [2]; 100 nM, time (day): 4)","growth inhibition by drug alone (RIVA [2]; 100 nM, time (day): 5)","growth inhibition by drug alone (RIVA [2]; 100 nM, time (day): 6)","growth inhibition by drug plus 177Lu-lilotomab satetraxetan (U-2932 [3]; 10 nM, time (day): 3)","growth inhibition by drug plus 177Lu-lilotomab satetraxetan (U-2932 [3]; 10 nM, time (day): 4)","growth inhibition by drug plus 177Lu-lilotomab satetraxetan (U-2932 [3]; 10 nM, time (day): 5)","growth inhibition by drug plus 177Lu-lilotomab satetraxetan (U-2932 [3]; 10 nM, time (day): 6)","growth inhibition by drug plus 177Lu-lilotomab satetraxetan (U-2932 [3]; 1000 nM, time (day): 3)","growth inhibition by drug plus 177Lu-lilotomab satetraxetan (U-2932 [3]; 1000 nM, time (day): 4)","growth inhibition by drug plus 177Lu-lilotomab satetraxetan (U-2932 [3]; 1000 nM, time (day): 5)","growth inhibition by drug plus 177Lu-lilotomab satetraxetan (U-2932 [3]; 1000 nM, time (day): 6)","growth inhibition by drug plus 177Lu-lilotomab satetraxetan (RIVA [4]; 10 nM, time (day): 3)","growth inhibition by drug plus 177Lu-lilotomab satetraxetan (RIVA [4]; 10 nM, time (day): 4)","growth inhibition by drug plus 177Lu-lilotomab satetraxetan (RIVA [4]; 10 nM, time (day): 5)","growth inhibition by drug plus 177Lu-lilotomab satetraxetan (RIVA [4]; 10 nM, time (day): 6)","growth inhibition by drug plus 177Lu-lilotomab satetraxetan (RIVA [4]; 100 nM, time (day): 3)","growth inhibition by drug plus 177Lu-lilotomab satetraxetan (RIVA [4]; 100 nM, time (day): 4)","growth inhibition by drug plus 177Lu-lilotomab satetraxetan (RIVA [4]; 100 nM, time (day): 5)","growth inhibition by drug plus 177Lu-lilotomab satetraxetan (RIVA [4]; 100 nM, time (day): 6)"
CCC(C)n1ncn(-c2ccc(N3CCN(c4ccc(OCC5COC(Cn6cncn6)(c6ccc(Cl)cc6Cl)O5)cc4)CC3)cc2)c1=O (centres undefined) [Itraconazole (Sporanox)],0.0829,0.0704,0.0582,-0.11,0.0952,0.087,0.0678,-0.00563,-0.0197,0.0654,-0.0473,-0.325,-0.037,0.0162,0.00541,-0.0886,0.0224,0.0823,0.142,0.126,0.102,0.147,0.188,0.311,0.61,0.642,0.66,0.668,0.407,0.522,0.541,0.559
COc1cc2c(NC3CCN(C)CC3)nc(N3CCCN(C)CC3)nc2cc1OCCCN(C)C,0.0324,-0.0188,-0.094,-0.326,-0.0483,-0.0744,-0.125,-0.235,-0.117,-0.195,-0.474,-0.819,-0.568,-0.503,-0.528,-0.706,-0.0493,-0.0119,0.0125,0.00172,-0.0195,-0.0136,0.00791,0.0785,0.365,0.464,0.475,0.499,0.316,0.452,0.453,0.469
CC(C)(C#N)c1cc(Cn2cncn2)cc(C(C)(C)C#N)c1 [Anastrozole],0.105,0.0583,0.0212,-0.021,0.0109,0.046,-0.0146,-0.259,0.0128,-0.01,-0.0521,-0.213,-0.0495,-0.0262,-0.0644,-0.17,0.0156,0.039,0.0695,0.0754,-0.103,0.0124,-0.0136,-0.0141,0.481,0.583,0.593,0.583,0.423,0.506,0.523,0.499
Cn1cc(-c2ccc3nnc(C(F)(F)c4ccc5ncccc5c4)n3n2)cn1,-0.0908,-0.108,-0.0614,-0.0112,-0.151,-0.112,-0.0976,0.0327,-0.216,-0.252,-0.259,-0.266,-0.157,-0.252,-0.203,-0.226,-0.0849,-0.0323,0.0158,0.0612,-0.131,-0.0707,-0.0177,0.142,0.285,0.449,0.457,0.453,0.342,0.401,0.428,0.429
COc1ccc(-c2ccc3c(N4CCOCC4)nc(N4C[C@@H](C)O[C@@H](C)C4)nc3n2)cc1CO,0.119,0.133,0.0721,0.0015,0.602,0.481,0.389,0.407,0.0903,0.0995,0.0433,-0.131,0.104,0.122,0.0472,-0.0784,0.0319,0.069,0.0942,0.161,0.496,0.409,0.361,0.434,0.514,0.598,0.603,0.621,0.475,0.552,0.55,0.529
CC(=O)O[C@]1(C(C)=O)CC[C@H]2[C@@H]3C=C(C)C4=CC(=O)CC[C@]4(C)[C@H]3CC[C@@]21C [Megestrol Acetate],0.119,0.0962,0.0591,0.00317,0.0742,0.112,0.0515,-0.0501,-0.0198,-0.0102,-0.107,-0.454,0.0472,0.023,-0.0299,-0.147,0.0333,0.104,0.0868,0.12,0.044,0.137,0.0953,0.163,0.408,0.529,0.546,0.551,0.497,0.522,0.525,0.508
CN(C)c1nc(N(C)C)nc(N(C)C)n1 [Altretamine (Hexalen)],-0.0883,-0.0905,-0.0583,-0.058,-0.122,-0.0758,-0.114,0.0216,-0.25,-0.257,-0.29,-0.318,-0.545,-0.424,-0.488,-0.694,-0.146,-0.0735,-0.0141,-0.0604,-0.101,-0.0503,0.00142,0.121,0.349,0.469,0.481,0.485,0.239,0.318,0.312,0.332
